Reference: PubChem BioAssay (EPA / NIEHS)
The source made the active and inactive calls. Rule for the calls: active = hit-call score of the fitted dose curve at least 0.9, where 1 is the maximum; inactive = score below 0.9.

What was measured:
[1] = ATG_GLI_CIS: Attagene CIS-FACTORIAL HepG2 Assay for human Zinc Finger Protein GLI1 (AID 2282945); details: HepG2, Attagene cis-factorial reporter mRNA, GLI element; actives raise or lower the signal
Procedure, shortened: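 HepG2 cells transiently transfected with cis-promoter multiplexed reporter units report endogenous transcription factor activity. After 24 h chemical exposure, reporter mRNA was quantified by RT-PCR, 6-FAM labelling, HpaI digestion and capillary electrophoresis, with bidirectional fitting against DMSO.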

[2] = ATG_GRE_CIS: Attagene CIS-FACTORIAL HepG2 Assay for human Glucocorticoid Response Elements (GRE) (AID 2282947); details: HepG2 GRE cis-reporter, Attagene multiplex mRNA; actives raise or lower the signal
Procedure, shortened: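 HepG2 cells transiently transfected with multiple cis-promoter reporter units measure endogenous TF activity; 24 h compound exposure. Reporter mRNA quantified by RT-PCR, FAM labelling, HpaI digestion and capillary electrophoresis; bidirectional fit vs DMSO baseline.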

[3] = ATG_ISRE_CIS: Attagene CIS-FACTORIAL HepG2 Assay for human Interferon Regulatory Factor 1 (IRF1) binding to an Interferon-Stimulated Response Element (ISRE) (AID 2282948); details: HepG2 ISRE cis-reporter (Attagene), mRNA transcription readout; actives raise or lower the signal
Procedure, shortened: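 Quantitation relies on labelled RT-PCR fragments separated by capillary electrophoresis. Human HepG2 cells bearing cis-promoter reporter constructs were treated 24 h; DMSO served as baseline for bidirectional fitting.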

[4] = ATG_M_32_CIS: Attagene CIS-FACTORIAL HepG2 Assay for M32 Transcription Factor (Internal Marker) (AID 2282949); details: HepG2 Attagene cis-factorial M32 reporter, mRNA; actives raise or lower the signal;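 note: background control marker of the multiplexed CIS panel rather than a real target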
Procedure, shortened: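 Internal background marker read-out: RT-PCR/capillary electrophoresis fluorescence of reporter transcripts from transiently transfected HepG2 cells after 24 h chemical exposure. Activity fitted bidirectionally relative to DMSO negative control.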

[5] = ATG_M_06_CIS: Attagene CIS-FACTORIAL HepG2 Assay for M06 Transcription Factor (Internal Marker) (AID 2282950); details: HepG2 Attagene CIS-FACTORIAL M06 internal marker reporter; actives raise or lower the signal
Procedure, shortened: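 Terse: HepG2, transient MRTU transfection (FuGene 6), 24 h dosing; total RNA, oligo(dT) RT, PCR, FAM label, HpaI cut, capillary electrophoresis; bidirectional fit vs DMSO baseline; background-control endpoint.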

[6] = biological target: Hypoxia-inducible factor 1-alpha (Homo sapiens) (UniProt Q16665); experiment: ATG_HIF1a_CIS: Attagene CIS-FACTORIAL HepG2 Assay for human Hypoxia Inducible Factor 1 (HIF1A) (AID 2282951); details: HepG2 Attagene cis-factorial HIF1a reporter transcription; actives raise or lower the signal
Hypoxia-inducible factor 1-alpha (Homo sapiens), sequence (Q16665 whole entry, looked up): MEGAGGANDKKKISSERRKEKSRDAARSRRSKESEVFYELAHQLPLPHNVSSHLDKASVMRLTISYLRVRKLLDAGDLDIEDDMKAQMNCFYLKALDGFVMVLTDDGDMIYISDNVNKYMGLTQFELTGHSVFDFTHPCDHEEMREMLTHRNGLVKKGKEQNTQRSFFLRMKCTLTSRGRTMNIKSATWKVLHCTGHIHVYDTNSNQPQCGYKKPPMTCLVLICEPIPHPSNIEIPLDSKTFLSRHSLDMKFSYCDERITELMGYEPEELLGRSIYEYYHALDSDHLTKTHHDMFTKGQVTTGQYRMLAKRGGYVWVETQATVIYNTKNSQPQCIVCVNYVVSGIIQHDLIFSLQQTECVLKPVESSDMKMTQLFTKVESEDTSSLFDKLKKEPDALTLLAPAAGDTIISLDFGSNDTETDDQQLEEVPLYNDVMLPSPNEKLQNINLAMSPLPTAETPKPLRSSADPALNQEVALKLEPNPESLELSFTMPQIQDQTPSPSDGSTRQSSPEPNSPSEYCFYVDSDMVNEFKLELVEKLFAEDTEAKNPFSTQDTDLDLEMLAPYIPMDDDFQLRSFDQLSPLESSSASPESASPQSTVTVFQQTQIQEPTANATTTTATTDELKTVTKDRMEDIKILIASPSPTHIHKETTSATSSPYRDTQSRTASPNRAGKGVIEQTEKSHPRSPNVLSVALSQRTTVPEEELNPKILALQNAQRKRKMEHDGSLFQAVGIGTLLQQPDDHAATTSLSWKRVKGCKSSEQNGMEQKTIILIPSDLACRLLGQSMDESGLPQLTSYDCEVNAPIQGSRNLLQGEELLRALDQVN
Procedure, shortened: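 RT-PCR/capillary electrophoresis fluorescence readout of reporter transcripts from endogenous-TF-driven cis elements in transfected HepG2 cells, 24 h exposure; activity fitted in both directions against DMSO controls.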

[7] = biological target: Hepatocyte nuclear factor 6 (Homo sapiens) (UniProt Q9UBC0); experiment: ATG_HNF6_CIS: Attagene CIS-FACTORIAL HepG2 Assay for human Hepatocyte Nuclear Factor 6 (HNF6) (AID 2282952); details: HepG2 Attagene cis-factorial HNF6 reporter transcription; actives raise or lower the signal
Hepatocyte nuclear factor 6 (Homo sapiens), sequence (Q9UBC0 whole entry, looked up, the tested form may be a part): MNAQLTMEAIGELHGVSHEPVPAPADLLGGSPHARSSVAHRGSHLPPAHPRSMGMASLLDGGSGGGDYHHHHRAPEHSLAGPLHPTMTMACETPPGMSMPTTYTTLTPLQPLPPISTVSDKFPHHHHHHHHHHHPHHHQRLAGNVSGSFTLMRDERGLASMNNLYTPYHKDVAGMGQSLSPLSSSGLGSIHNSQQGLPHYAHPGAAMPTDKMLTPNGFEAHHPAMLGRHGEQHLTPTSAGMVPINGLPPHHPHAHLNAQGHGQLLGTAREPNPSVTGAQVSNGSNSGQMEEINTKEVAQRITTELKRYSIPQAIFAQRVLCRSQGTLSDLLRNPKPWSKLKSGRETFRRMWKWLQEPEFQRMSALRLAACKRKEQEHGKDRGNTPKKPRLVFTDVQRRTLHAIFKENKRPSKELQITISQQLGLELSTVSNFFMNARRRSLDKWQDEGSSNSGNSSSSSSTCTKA
Procedure, shortened: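 Reporter mRNA induction or loss in HepG2 after 24 h exposure; transient cis-MRTU transfection; fragments quantified by capillary electrophoresis; bidirectional analysis, DMSO as negative control.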

[8] = biological target: Heat shock factor protein 1 (Homo sapiens) (UniProt Q00613); experiment: ATG_HSE_CIS: Attagene CIS-FACTORIAL HepG2 Assay for human Heat Shock Transcription Factor 1 (HSE) (AID 2282953); details: HepG2 HSE cis-reporter, Attagene RNA transcription; actives raise or lower the signal
Heat shock factor protein 1 (Homo sapiens), sequence (Q00613 whole entry, looked up, the tested form may be a part): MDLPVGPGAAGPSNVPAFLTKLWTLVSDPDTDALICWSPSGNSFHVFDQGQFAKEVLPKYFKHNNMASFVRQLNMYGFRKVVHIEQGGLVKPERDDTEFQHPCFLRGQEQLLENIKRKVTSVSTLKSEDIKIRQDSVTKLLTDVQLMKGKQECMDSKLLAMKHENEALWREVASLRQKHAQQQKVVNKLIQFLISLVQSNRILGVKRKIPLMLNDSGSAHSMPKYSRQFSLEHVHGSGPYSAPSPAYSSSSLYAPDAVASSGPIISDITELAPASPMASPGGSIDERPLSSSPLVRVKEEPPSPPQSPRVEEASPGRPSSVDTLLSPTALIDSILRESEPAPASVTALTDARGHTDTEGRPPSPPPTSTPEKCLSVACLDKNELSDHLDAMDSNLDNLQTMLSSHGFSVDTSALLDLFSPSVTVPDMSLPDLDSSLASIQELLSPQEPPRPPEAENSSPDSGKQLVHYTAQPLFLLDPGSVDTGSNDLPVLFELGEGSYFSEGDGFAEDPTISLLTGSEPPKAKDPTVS
Procedure, shortened: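 Read-out: fluorescence of reporter-specific RT-PCR fragments separated by capillary electrophoresis. HepG2 carrying transfected cis-element reporter units; 24 h dosing; activity fitted in both directions relative to DMSO baseline.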

[9] = ATG_MRE_CIS: Attagene CIS-FACTORIAL HepG2 Assay for human Metal Responsive Element (MRE) (AID 2282954); details: HepG2 MRE cis-reporter transcription, Attagene multiplex; actives raise or lower the signal
Procedure, shortened: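 HepG2 cells transiently transfected with multiple cis-element reporter units measure endogenous MTF1-driven transcription. After 24 h compound exposure, reporter mRNA is quantified by RT-PCR with 6-FAM labelling, HpaI digestion and capillary electrophoresis; bidirectional fits versus DMSO.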

Measured: outcome

CCCCCCCCCCCCCCCCCC(=O)OCCCCCCCCCCCCCC(C)C
inactive: [1] | [2] | [3] | [4] | [5] | [6] | [7] | [8] | [9]

CCCCCCC(C)O (centres undefined)
inactive: [1] | [2] | [3] | [4] | [5] | [6] | [7] | [8] | [9]

O=C(C=Cc1ccccc1)OCCCc1ccccc1
inactive: [1] | [2] | [3] | [4] | [5] | [6] | [7] | [8] | [9]

CC(C)(CO)CO
inactive: [1] | [2] | [3] | [4] | [5] | [6] | [7] | [8] | [9]

O=S1(=O)CC=CC1
inactive: [1] | [2] | [3] | [4] | [5] | [6] | [7] | [8] | [9]

O=C(O)CS
inactive: [1] | [2] | [3] | [4] | [5] | [6] | [7] | [8] | [9]

CCCC[N+](C)(CCCC)CCCC
inactive: [1] | [2] | [3] | [4] | [5] | [6] | [7] | [9]

CC(C)COC(=O)c1ccccc1
inactive: [1] | [2] | [3] | [4] | [5] | [6] | [7] | [9]

C1CCCNCC1
inactive: [1] | [2] | [3] | [4] | [5] | [6] | [7] | [8] | [9]

CCOC(=O)C(=O)OCC
inactive: [1] | [2] | [3] | [4] | [5] | [6] | [7] | [8] | [9]

CCCCCCCCCCCCN1CCOCC1
inactive: [1] | [2] | [3] | [4] | [5] | [6] | [7] | [8] | [9]

S=c1[nH][nH]c(=S)s1
inactive: [1] | [2] | [3] | [4] | [5] | [7] | [8]

CC(C)COC(=O)c1ccccc1O
inactive: [1] | [2] | [3] | [4] | [5] | [6] | [7] | [8] | [9]

CC(C)(C)C1CCC(O)CC1 (centres undefined)
inactive: [1] | [2] | [3] | [4] | [5] | [6] | [7] | [8] | [9]

CCCCCCCCCCCCCC(=O)OCC
inactive: [1] | [2] | [3] | [4] | [5] | [6] | [7] | [8] | [9]

CC(C)(C)c1ccc(S)cc1
inactive: [1] | [2] | [3] | [4] | [5] | [6] | [7] | [8] | [9]

C/C=C(\C)C(=O)OC/C=C(\C)CCC=C(C)C
inactive: [1] | [2] | [3] | [4] | [5] | [6] | [7] | [9]

CNC(=C[N+](=O)[O-])NCCSCc1ccc(CN(C)C)o1
inactive: [1] | [2] | [3] | [4] | [5] | [9]

CCOC(=O)COC(=O)c1ccccc1C(=O)OCC
inactive: [1] | [2] | [3] | [4] | [6] | [7] | [8] | [9]

FC(F)(F)c1ccc(Cl)c(Cl)c1
inactive: [1] | [2] | [3] | [4] | [5] | [7] | [8] | [9]

CCCCCC#CC(=O)OC
inactive: [1] | [3] | [4] | [5] | [6] | [7] | [8]

C=C(C)C(=O)OCCC[Si](OC)(OC)OC
inactive: [1] | [2] | [3] | [4] | [5] | [7] | [8] | [9]

Cc1ccc(C(C)(C)O)cc1
inactive: [1] | [2] | [3] | [4] | [5] | [7] | [8] | [9]

CCOC(=O)CC(C)C
inactive: [1] | [2] | [3] | [4] | [5] | [7] | [8] | [9]

CC(=O)N(C)C
inactive: [1] | [2] | [3] | [4] | [6] | [8] | [9]

COc1cc(OC)c2ccc(=O)oc2c1
inactive: [1] | [3] | [4] | [5] | [6] | [7] | [8]

CC(C)(O)C(=O)c1ccc(OCCO)cc1
inactive: [1] | [2] | [3] | [4] | [5] | [7] | [8] | [9]

NC(=O)c1cnccn1
inactive: [1] | [2] | [3] | [4] | [5] | [7] | [8] | [9]

O=C(O)c1ccc(C(=O)O)c(C(=O)O)c1
inactive: [1] | [2] | [3] | [4] | [5] | [7] | [8] | [9]
